Screening results deposited in PubChem BioAssay by National Center for Advancing Translational Sciences (NCATS).
The list is not random: actives were taken first. Their share in the collection is about 10%.
Pf growth 48h: P. falciparum growth inhibition at 48 hours (one generation); hit rate 5.9% among 310,000; Potency, µM (titrated, usually from 28.7 µM), for inactives: at the highest dose activity change, negative = inhibition, hits mostly inhibitors; P. falciparum luciferase growth in erythrocytes, 48 h; note: % is set by controls: 0 for no effect and ±100 for the full control effect
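Read-out is firefly luciferase luminescence from an integrated reporter in P. falciparum, so falling signal marks reduced parasite growth. Infected erythrocytes were at 2% hematocrit and 0.1% parasitemia (final) in Albumax-supplemented RPMI 1640.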
NS1 inh: blocks influenza NS1 protein function. Potency, µM (highest dose often 46.1 µM), for the others: at the top dose activity, positive = more growth. hit rate 0.4% among 270,000; calls by dose curve; note: actives are rising curves; nearly all actives have a fitted effect of over 50% in size
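S. cerevisiae expressing influenza A NS1, grown in glucose, washed, then diluted 1:100 into pH 6.0 -URA galactose medium with 23 nl compound. Growth recovery read as OD600; NS1-free strain serves as control.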
SARS PLpro yeast: blocks SARS-CoV papain-like protease in a yeast assay | S. cerevisiae expressing SARS-CoV PLpro, growth rescue | Potency, µM (titrated, usually from 32.9 µM), for inactives: at the highest dose activity, positive = growth rescue, actives largely listed as activators | hit rate 0.19% among 330,000; calls by dose curve; note: 0% is about no effect; nearly all actives have a fitted effect of over 55% in size
Pf growth 96h: P. falciparum growth inhibition at 96 hour, primary screen for plastid delayed-death inhibitors. P. falciparum luciferase reporter growth, 96 h. Potency, µM (top dose mostly 28.7 µM), inactives show at the highest dose activity change, negative = inhibition, hits mostly inhibitors. hit rate 6.9% among 320,000. AID 504834; note: % is set by controls: 0 for no effect and ±100 for the full control effect
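Two-generation exposure (96 h) targets delayed-death phenotype. Reporter parasites carrying integrated firefly luciferase, in red cells at 2% hematocrit and 0.05% parasitemia final, kept at 37 C, 5% CO2; luminescence loss indicates inhibition.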
Starred values were filed as active, the others as inactive. Unless noted, calls come from the whole dose curve; as a rule, active = well fitted inhibition curve with a large enough effect; inconclusive = small, poorly fitted or top-dose-only effect, or another doubt; inactive = no such curve, though single readings can be large or run the other way. Potency is the fitted concentration of half-maximal effect.

What do the screens show for `O=C(Nc1ccc(C(=O)N2CCC(O)(c3ccc(Cl)c(C(F)(F)F)c3)CC2)cc1)c1ccc(Br)o1`?
Pf growth 48h: inconclusive; SARS PLpro yeast: 7.5%; Pf growth 96h: 13.1µM*

Results for CNS(=O)(=O)c1cccc(C(=O)OCC(=O)N(Cc2ccccc2)C(C)(C)C)c1 ?
Pf growth 48h: -4.2%; SARS PLpro yeast: 2.7%; Pf growth 96h: -10.7%

Results for COC(=O)c1ccccc1NC(=O)NC1CCCCC1 ?
Pf growth 48h: 12.7%; NS1 inh: -0.5%; SARS PLpro yeast: 0.6%; Pf growth 96h: 30.7%

Results for CC1(C)C(=O)CC[C@@]2(C)[C@H]1CC[C@@]1(C)CC3=C(CC[C@@H]12)[C@@]1(C)CCC(=O)C(C)(C)[C@@H]1CC3 ?
Pf growth 48h: 11.7µM*; SARS PLpro yeast: 1.0%; Pf growth 96h: inconclusive

Results for Cc1onc(-c2ccccc2Cl)c1C(N)=O ?
Pf growth 48h: 8.7%; NS1 inh: 1.2%; SARS PLpro yeast: -3.1%; Pf growth 96h: -2.5%

What do the screens show for `CCN1CCN(c2nc3ccccc3nc2C(C#N)C(=O)OCc2ccccc2)CC1` (configuration not stated)?
Pf growth 48h: 11.7µM*; NS1 inh: -8.8%; SARS PLpro yeast: -3.6%; Pf growth 96h: inconclusive

How did CCCCc1cc(=O)oc2cc(OCC(=O)Nc3cccnc3)c(Cl)cc12 do in these assays?
Pf growth 48h: 15.6%; NS1 inh: 17.8%; SARS PLpro yeast: 6.8%; Pf growth 96h: -26.9%

How did COc1cc(/C=C2\SC(=Nc3ccc(O)cc3)NC2=O)cc(OC)c1OC do in these assays?
Pf growth 48h: inconclusive; NS1 inh: -2.2%; SARS PLpro yeast: -2.0%; Pf growth 96h: inconclusive

How did CC1CCCCN1C(=O)CSc1nnc(-c2ccco2)o1 (configuration not stated) do in these assays?
Pf growth 48h: 123.3%; NS1 inh: -0.2%; SARS PLpro yeast: 1.2%; Pf growth 96h: 5.22µM*

How did COc1ccc(C2/C=C\CN(Cc3ccco3)CC(=O)N2Cc2ccc(F)cc2)cc1 (configuration not stated) do in these assays?
Pf growth 48h: inconclusive; NS1 inh: 8.2%; SARS PLpro yeast: -1.8%; Pf growth 96h: inconclusive

How did Cc1ccc2c(c1)SC1=NC(c3ccccc3)(C(F)(F)F)NC(=O)N12 (configuration not stated) do in these assays?
Pf growth 48h: 55.6%; NS1 inh: 8.2%; SARS PLpro yeast: 0.3%; Pf growth 96h: -12.0%

How did CC(C)NC(=O)NC(=O)COc1ccc(Br)cc1Br do in these assays?
Pf growth 48h: 273.0%; NS1 inh: -1.6%; SARS PLpro yeast: -13.0%; Pf growth 96h: 211.7%

Results for COc1ccc(CCNC(=O)CCCCCNc2nc(=S)[nH]c3ccccc23)cc1OC ?
Pf growth 48h: inconclusive; NS1 inh: -0.5%; SARS PLpro yeast: -7.2%; Pf growth 96h: 10.4µM*

Results for OC1(c2ccccc2)CCNC2CCCCC21 (configuration not stated) ?
Pf growth 48h: 30.0%; NS1 inh: -11.1%; SARS PLpro yeast: 0.0%; Pf growth 96h: 10.4µM*

How did O=C(Nc1ccccc1N1CCOCC1)c1ccc2c(c1)OCO2 do in these assays?
Pf growth 48h: -19.0%; NS1 inh: -11.9%; SARS PLpro yeast: -1.1%; Pf growth 96h: 17.1%

What do the screens show for `Cc1cc(OCCN2CCN(S(=O)(=O)c3ccccc3F)CC2)ccc1C(C)C`?
Pf growth 48h: inconclusive; SARS PLpro yeast: 0.9%; Pf growth 96h: 2.0%

How did COC(=O)CC1C(=O)NCCN1C(=S)Nc1cccc(C)c1 (configuration not stated) do in these assays?
Pf growth 48h: -0.2%; NS1 inh: 10.4%; SARS PLpro yeast: 6.3%; Pf growth 96h: 13.2%

How did CCN1CCCC1CNC(=O)c1cc2c(-c3ccc(Cl)cc3)nn(C)c2s1 (configuration not stated) do in these assays?
NS1 inh: -21.6%; SARS PLpro yeast: -2.9%; Pf growth 96h: 18.6%

What do the screens show for `CCc1ccccc1OCC(=O)Nc1nc(-c2cccnc2)cs1`?
Pf growth 48h: 4.15µM*; SARS PLpro yeast: inconclusive; Pf growth 96h: 4.15µM*

What do the screens show for `C[C@@H](C(=O)Nc1ccc2ccccc2c1)[C@H]1C[C@]1(C)[C@H](NC(=O)OCc1ccccc1)c1ccccc1`?
Pf growth 48h: inconclusive; NS1 inh: inconclusive; SARS PLpro yeast: inconclusive; Pf growth 96h: 10.4µM*

Results for CCC(=O)Nc1nonc1-c1nc2ccccc2n1Cc1ccccc1 ?
Pf growth 48h: inconclusive; NS1 inh: -41.9%; SARS PLpro yeast: -3.1%

How did C[C@@H](C(=O)NCc1ccccn1)[C@H]1C[C@]1(C)[C@H](NC(=O)OCc1ccccc1)c1ccccc1 do in these assays?
Pf growth 48h: inconclusive; NS1 inh: -21.1%; SARS PLpro yeast: -4.9%; Pf growth 96h: inconclusive
